Assay outcomes: PubChem, National Center for Advancing Translational Sciences (NCATS)
Shown are actives, neighbours in structure and some others; about 7.4% of the full set was active somewhere.
NPC1 promoter act – qHTS Assay for NPC1 Promoter Activators. 320,000 tested, 2.4% active. Huh7 NPC1 promoter luciferase reporter, 24 h. Potency, µM (doses to about 9.22 µM), without a hit: at the highest dose activation, usual class: activators; also: % of control where 0% means no effect; nearly all actives have a fitted effect of over 60% in size
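Readout is luciferase luminescence, reflecting NPC1 promoter activation in stably transfected Huh7 cells after 24 h compound exposure at 37 °C in reduced-serum medium with 10% FBS.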
Rab9 prom act – qHTS Assay for Rab9 Promoter Activators; Huh7 Rab9 promoter-luciferase reporter, luminescence, 24 h; Potency, µM (top dose mostly 9.22 µM), without a hit: at the highest dose activation, negative = inhibition, hits mostly activators; 320,000 tested, 2.8% active; also: % of control where 0% means no effect; nearly all actives have a fitted effect of over 60% in size
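Huh7 cells stably carrying Rab9 promoter–luciferase reporter, plated 1500 cells/well, compound added after 2 h and incubated 24 h at 37 °C; luciferase luminescence then read after 10 min with detection reagent.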
FLuc modulator – qHTS profiling assay for firefly luciferase inhibitor/activator using purifed enzyme and Km concentrations of substrates (counterscreen for miR-21 project) | 360,000 tested, 6.9% active | purified FLuc, Km substrates, luminescence inhibition | Luciferin 4-monooxygenase (Photinus pyralis), P08659 | Potency, µM (titrated, usually from 57.5 µM), inactives show at the highest dose activity change, negative = inhibition, usual class: inhibitors;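 also: plate controls were vehicle for no effect and reference inhibitor for full effect; nearly all actives have a fitted effect of over 55% in size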
Target sequence (P08659 whole entry, looked up): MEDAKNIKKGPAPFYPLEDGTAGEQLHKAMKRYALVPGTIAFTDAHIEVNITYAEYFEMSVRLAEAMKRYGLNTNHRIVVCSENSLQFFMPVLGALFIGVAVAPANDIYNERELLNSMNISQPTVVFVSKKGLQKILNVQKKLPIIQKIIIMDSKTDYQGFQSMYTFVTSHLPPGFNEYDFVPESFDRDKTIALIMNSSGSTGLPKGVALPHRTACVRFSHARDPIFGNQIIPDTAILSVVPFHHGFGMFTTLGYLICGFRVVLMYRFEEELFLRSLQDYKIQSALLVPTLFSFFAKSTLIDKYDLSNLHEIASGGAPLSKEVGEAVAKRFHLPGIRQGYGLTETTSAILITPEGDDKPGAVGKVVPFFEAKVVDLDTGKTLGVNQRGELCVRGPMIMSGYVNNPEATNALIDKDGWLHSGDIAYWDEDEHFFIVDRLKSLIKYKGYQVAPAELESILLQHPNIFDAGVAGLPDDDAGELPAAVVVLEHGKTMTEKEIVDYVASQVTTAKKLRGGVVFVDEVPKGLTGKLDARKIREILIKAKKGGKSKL
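Purified P. pyralis luciferase, 10 nM final, with Km-level 10 uM D-luciferin and 10 uM ATP in 50 mM Tris acetate pH 7.5, 10 mM Mg acetate, 0.01% Tween-20, 0.05% BSA; 6-point qHTS titration about 60 µM downward; luminescence read.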
ELG1 genotox – qHTS screen for small molecules that induce genotoxicity in human embryonic kidney (HEK293T) cells expressing luciferase-tagged ELG1; HEK293T ELG1-luciferase reporter, luminescence, 16 h; Potency, µM (doses to about 46 µM), for inactives: top-dose activity change, positive = activation, most hits filed as activators; 330,000 tested, 1.3% active; also: % of control where 0% means no effect; nearly all actives have a fitted effect of over 60% in size
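HEK293T cells expressing luciferase-tagged ELG1 were exposed to compound or DMSO vehicle for 16 hr at 37 °C and 5% CO2. Luciferase activity was then measured with ONE-Glo after 30 min at room temperature.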
SMN2 splice up – qHTS Assay for Enhancers of SMN2 Splice Variant Expression; HEK293 SMN2-luciferase splicing reporter, luminescence, 30-36 h; Potency, µM (doses to about 46.1 µM), inactives show at the highest dose activity change, positive = activation, usual class: activators; 210,000 tested, 2.8% active; AID 1458, 2008; also: % of control where 0% means no effect; nearly all actives have a fitted effect of over 55% in size
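HEK293 cells carry an SMN2 minigene-luciferase reporter in which exon 7 inclusion puts luciferase in frame. Cells were seeded at 2000 cells/well, attached for 10-12 hours, then exposed to compounds for 30-36 hours at 37C before ONE-Glo luminescence.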
* marks the source's active call; other numbers are inactive results; ? = inconclusive; . = not tested or not shown; [ ] = dose if it differs, or a comment. Calls follow the shape of the dose curve; as a rule, active = well fitted curve in the direction sought with a large enough effect; inconclusive = small, poorly fitted or top-dose-only effect, or another doubt; inactive = no such curve, though single readings can be large; an effect the other way counts as inactive or inconclusive. Potency is read from the fitted curve at half-maximal effect.

SMILES | NPC1 promoter act | Rab9 prom act | FLuc modulator | ELG1 genotox | SMN2 splice up
Cc1ccccc1-c1nc(CNC(=O)NC2CCCCC2)c(C)o1 | . | . | -6% | . | .
CN(C)CCCN(C(=O)c1ccco1)c1nc(-c2ccc(Cl)cc2)cs1 | 6% | -8% | -10% | 0% | .
O=C(c1csnn1)N1CCC2(CCCN(C(c3ccccc3)c3ccccc3)C2)CC1 | . | . | . | . | -25%
Cc1ccc(C(=O)Nc2ccc3c(c2)OCCO3)o1 | ? | ? | 3µM* | 3.3µM* | .
N#C/C(=C\c1ccc(-c2cc(Cl)ccc2Cl)o1)C(=O)Nc1ccccc1C(=O)O | . | . | 4.3µM* | . | -1%
Cc1cc(Cl)ccc1NC(=O)c1cc(S(=O)(=O)N2CCOCC2)cn1C | . | . | -4% | . | .
COc1cccc(C(=O)Nc2cc(C(=O)NCCc3ccccc3)ccc2Cl)c1 | 9% | 13% | -18% | ? | 11µM*
Oc1csc(Cc2nc(-c3ccccc3F)cs2)n1 | ? | 5µM* | -18% | -4% | ?
Cc1ccc(-c2nn(-c3ccccc3)cc2/C=N/n2c(-c3ccncc3)n[nH]c2=S)cc1 | -9% | -4% | -1% | 18% | .
COc1ccc(-c2noc(-c3ccc(Cl)cc3[N+](=O)[O-])n2)cc1OC | ? | 4µM* | 4.3µM* | 17% | 25µM*
CCC(=O)Nc1cccc(-c2cnc3ccccc3n2)c1 | ? | ? | 19µM* | ? | 19%
CCOC(=O)c1cc(C(=O)OCC)cc(-n2cc(O)c(C(=O)OCC)n2)c1 | 0% | 0% | -1% | 0% | 0%
CN(C)S(=O)(=O)c1ccc2c(c1)N(CC(=O)NCc1ccc(F)cc1)C(=O)CS2 | . | . | 4% | . | .
CCOC(=O)c1ccc(NC(=O)N2CCCCC2)cc1 | 2.5µM* | 3.2µM* | 13µM* | 10µM* | ?
CSc1nc2sc3c(c2c(=O)n1C)CCC3 | 0% | -2% | -6% | 3% | .
CCCCCn1cnc2sc(CC)cc2c1=O | ? | 2.8µM* | 24µM* | ? | 13µM*
Nc1ccc(-c2nc3ccccc3s2)cn1 | 1.3µM* | 1.6µM* | 4.8µM* | 9.2µM* | .
Cc1cc(NS(=O)(=O)c2ccc(NC(=O)COc3ccccc3Br)cc2)no1 | . | . | ? | . | 0%
O=S(=O)(c1ccc(-c2csc(=Nc3ccc(F)cc3)n2CCCCCCO)cc1)N1CCCC1 | . | . | -8% | . | -91%
CC(=O)N1CCc2cc(S(=O)(=O)NC(Cc3ccccc3)C(=O)NCc3ccccc3)ccc21 (stereo not given) | . | . | 5% | . | -8%
Cc1ccc2c(Sc3ccccc3)c(C(=O)NCc3ccccc3F)[nH]c2c1 | . | . | -5% | . | .
COc1ccccc1-c1ccc2ncnc(N(C)C)c2c1 | . | . | . | . | -8%
COC(=O)c1ccccc1NC(=O)COC(=O)[C@H](C)NC(N)=O | 2% | 3% | 3% | 0% | .
COc1c(C2=CC(=O)N(C)C2=O)c2c(n1C)C(=O)c1ccccc1C2=O | . | . | . | . | -4%
COc1ccc(-c2cccc(NC(=O)c3ccc4c(c3)OCO4)c2)nn1 | 3% | -8% | 15µM* | -17% | .
SMILES | NPC1 promoter act | Rab9 prom act | FLuc modulator | ELG1 genotox | SMN2 splice up
C=CCOC(=O)N[C@H](/C(C(=O)OC)=C(\C)NCc1ccccc1)c1cccc(F)c1 | . | . | . | . | -7%
COc1cc(C2C(=O)N(C3CCCCCC3)CC(=O)N2CCc2ccccc2)ccc1OC(C)C (stereo not given) | . | . | 7% | . | .
Cc1cccc(C(=O)Nc2sc(C)c(-c3ccccc3)c2C#N)c1 | 2.8µM* | 1.6µM* | 4.3µM* | ? | ?
Cc1cc(C)cc(OCCCOc2cccc3cccnc23)c1 | 0% | 0% | -7% | -5% | -17%
COc1ccc(-c2nnc(SCC(=O)NC3CCCC3)nc2-c2ccc(OC)c(OC)c2)cc1OC | . | . | -2% | . | .
Nc1ccccc1SCC(=O)Nc1ccc2c(c1)OCO2 | ? | 4µM* | 2% | 0% | .
CC1CCN(S(=O)(=O)c2ccc3nc(NCc4ccccc4)ccc3c2)CC1 | . | . | -12% | . | .
CCCCOc1ccc(CNC(=O)c2cnc3sc(N4CCC(C)CC4)nn3c2=O)cc1 | . | . | 6% | . | .
C=CCNC(=O)c1ccc(-c2nc(-c3ccc(Cl)cc3Cl)cs2)cc1 | 5% | 8% | -5% | 2% | 4.5µM*
